About 7,300 (2%) of roughly 360,000 compounds were called active. This is one part of a sample in which actives are shown more often than they occur. No stated cut-off is given here; in the data, active means inhibition above about 50%; inactive means the rest.
assay: blockers of TWEAK-induced Fn14 reporter activity – luciferase reporter cells, uHTS, primary screen (AID 1159606); details: TWEAK-stimulated Fn14 reporter cells, luciferase luminescence, 8 h; at 10 µM; active compounds read high

| SMILES | inhibition |
| --- | --- |
| FC(F)(F)C1CCCN(c2nsc3ccccc23)C1 (stereo not drawn) | 7.5% (inactive) |
| CC(C)Oc1ccc(/C=C(\NC(=O)/C=C/c2ccco2)C(=O)NCCc2nc3ccccc3[nH]2)cc1 | 13.7% (inactive) |
| Cc1ccc(S(=O)(=O)N(CC(=O)N/N=C/c2ccc(F)cc2)c2cccc3cccnc23)cc1 | -1.02% (inactive) |
| CC1CN(S(=O)(=O)c2ccc(C(=O)Nc3sccc3C(N)=O)cc2)CC(C)O1 (stereo not drawn) | -0.86% (inactive) |
| CCC(C)NC(=O)c1ccccc1NC(=O)c1ccccc1N(C)S(C)(=O)=O (stereo not drawn) | -11.3% (inactive) |
| CCOC(=O)CCc1c(C)c2ccc(OCc3nn[nH]n3)c(C)c2oc1=O | 11.4% (inactive) |
| COc1cccc2cc(C(=O)N3CCN(C(=O)c4ccccc4)CC3)c(=O)oc12 | 11.9% (inactive) |
| Cc1cccc(C(=O)O)c1[N+](=O)[O-] | -0.13% (inactive) |
| CC(=O)Nc1cccc(C(=O)OCC(=O)NCc2cc(C)c(O)c(C)c2)c1 | -19.2% (inactive) |
| COC(=O)C1(C)CC1(c1ccccc1)c1ccccc1 (stereo not drawn) | 7.44% (inactive) |
| CC1(C(=O)NS(=O)(=O)c2cccc(F)c2)CCN1C(=O)c1cccc2ccccc12 (stereo not drawn) | -20.6% (inactive) |
| CSC1=NN(c2ccccc2)CN(c2ccccc2)N1C | 11.5% (inactive) |
| Cc1cccc(-n2c(=O)c3c(C)c(C)sc3n(CC(N)=O)c2=O)c1 | 21.1% (inactive) |
| CS(=O)(=O)N(CC(=O)N1CCN(Cc2ccccc2)CC1)c1ccc2c(c1)OCCO2 | 14.7% (inactive) |
| COC1=CC(=O)OC(C)(c2ccccc2)C1 (stereo not drawn) | 20.1% (inactive) |
| O=C(c1ccco1)N1CCN(C(=O)C2CCCN(S(=O)(=O)c3cccc4nsnc34)C2)CC1 (stereo not drawn) | 62.4% (active) |
| COc1ccccc1-n1c(SCC(=O)Nc2cccc(C(=O)O)c2)nnc1-c1ccccc1O | 8.74% (inactive) |
| CC1CCCCC1NC(=O)CN1CCC(O)(c2ccc3c(c2)OCO3)CC1 (stereo not drawn) | 3.52% (inactive) |
| CC(C)CC(CO)N1CCN(C(=O)c2ccc(Cl)cc2Cl)CCC1=O (stereo not drawn) | 10.3% (inactive) |
| CCOC(=O)C(=Cc1ccccc1OC)C(=O)OCC | 81.9% (active) |
| Cc1cccc(-n2c(SCC(N)=O)nc3c(c2=O)C2(CCCCC2)Cc2ccccc2-3)c1 | 54% (active) |
| C[C@H](CO)N1C[C@H](C)[C@@H](CN(C)Cc2ccc3c(c2)OCO3)OCc2cnnn2CCCC1=O | -16.3% (inactive) |
| Cn1c(=O)c2cc(NC(=O)NCCc3cccs3)ccc2n1Cc1cccc(C(F)(F)F)c1 | 4.52% (inactive) |
| OCCC1CN(Cc2ccc(Oc3ncccn3)cc2)CCN1CCc1ccccc1 (stereo not drawn) | 75.5% (active) |

| SMILES | inhibition |
| --- | --- |
| O=C(CCc1ccc(S(=O)(=O)NC2CCCCC2)cc1)NCc1ccccc1 | 1.8% (inactive) |
| COc1cccc(NS(=O)(=O)c2ccc3[nH]cc(C(=O)NCCCOC(C)C)c(=O)c3c2)c1 | -0.08% (inactive) |
| COc1cnc(SCc2ccc(Cl)c(Cl)c2)nc1Cl | -23.9% (inactive) |
| CCCC(NC(=O)c1ccco1)c1nc2ccccc2[nH]1 (stereo not drawn) | 19.6% (inactive) |
| O=C(CN1CCOC1=O)N1CCCC(Nc2ccc(F)c(F)c2)C1 (stereo not drawn) | -4.67% (inactive) |
| Cc1cc(C(C)(C)C)cc(C)c1N | -8.01% (inactive) |
| COc1cccc(C(=O)OCC(=O)c2[nH]c(C)c(C(C)=O)c2C)c1 | -4.4% (inactive) |
| CC(NC(=O)COC(=O)c1ccc(Cl)cc1O)c1ccc(F)cc1 (stereo not drawn) | -8.36% (inactive) |
| O=C(/C=C/NCc1ccc(F)cc1)c1ccccc1 | -22.1% (inactive) |
| COc1cccc2c(C)c(C(=O)O)[nH]c12 | 74.4% (active) |
| CCOC(=O)/C=C/CN(C(=O)OC(C)(C)C)S(=O)(=O)N1CC=CC1 | 8.4% (inactive) |
| CCN(CC)C(=O)c1sc2nc(-c3ccccc3)ccc2c1N | 69.9% (active) |
| O=C1N/C(=C/c2cccn2-c2ccccc2)C(=O)N1c1cccc(Cl)c1 | 62.3% (active) |
| O=C1C2C3C=CC(C3)C2C(=O)N1c1ccc(-c2nc3ccccc3c(=O)o2)cc1 (stereo not drawn) | -0.15% (inactive) |
| Cn1c(-c2ccc(C(F)(F)F)cc2)cc2onc(-c3ccccc3)c2c1=O | 51.4% (active) |
| COCCCn1cc(CN2CC(N(C)C)CS2(=O)=O)nn1 (stereo not drawn) | 20.9% (inactive) |
| O=S(=O)(Nc1ccccc1N1CCOCC1)c1ccc(Cl)s1 | 4.55% (inactive) |
| CCCCC[C@H](C)N1C[C@@H](COCc2ccccc2)Oc2cc(N3CCC[C@@H]3CO)ccc2S1(=O)=O | 9.1% (inactive) |
| Cc1n[nH]c(=O)c2c(NC(=O)COC(=O)c3ncc(Cl)c(Cl)c3Cl)oc(C)c12 | -5.62% (inactive) |
| CCN1CCC(O)(/C=C/c2ccc(C)cc2)C(C(=O)/C=C/c2ccc(C)cc2)C1 (stereo not drawn) | 88.3% (active) |
| Cc1cc(C(=O)COC(=O)CCCN2C(=O)c3ccccc3C2=O)c(C)n1C | 5.35% (inactive) |
| O=C1c2ccccc2C(=O)N1CCC#Cc1ccc2cc(C3(O)CCCCC3)oc(=O)c2c1 | 71.2% (active) |
| O=C(CSc1ccc([N+](=O)[O-])cn1)Nc1ccc(N2CCOCC2)c(Cl)c1 | -16.6% (inactive) |
| COc1ccc(NC(=O)C2Cc3c(-c4ccc(Cl)cc4)ccnc3O2)cc1 (stereo not drawn) | 6.65% (inactive) |

| SMILES | inhibition |
| --- | --- |
| C/C(=N/NC(=O)CCc1ccccc1)c1ccco1 | -10.4% (inactive) |
| COc1ccc(/C(O)=C2/C(=O)C(=O)N(c3nc(C)c(C)s3)C2c2ccco2)cc1 (stereo not drawn) | 15.4% (inactive) |
| COCCCNC(=O)CCc1nc2cccnc2n1Cc1ccc(OC)cc1 | 16.3% (inactive) |
| CCOC(=O)CN(C)S(=O)(=O)c1ccc(-c2cc(C(=O)OC)sc2C(F)(F)F)cc1 | 0.95% (inactive) |
| CC(=O)c1c(C)n(-c2ccc(N(C)C)cc2)c2ccc(OCC(N)=O)cc12 | 57.5% (active) |
| CCCCC(=O)Nc1c2c(nn1-c1ccc([N+](=O)[O-])cc1)CS(=O)(=O)C2 | -8.65% (inactive) |
| O=C(NC1=CC(=O)c2ccccc2C1=O)c1ccccc1 | 67.5% (active) |
| O=S1(=O)CC(N2CCN(CCO)CC2)CN1Cc1cn(Cc2ccc(Cl)cc2)nn1 (stereo not drawn) | -0.1% (inactive) |
| O=c1c2c(nc3nc[nH]n13)CCC2 | 1.33% (inactive) |
| O=C(Nc1nc(-c2ccc3c(c2)OCO3)cs1)c1ccncc1 | 57.8% (active) |
| CCOC(=O)c1c(C2CC2)csc1NC(=O)CSCc1c(C)noc1C | -9.7% (inactive) |
| O=C(Oc1ccc(-c2nc(-c3ccccn3)no2)cc1)c1ccccc1 | 92.9% (active) |
| COC(=O)Nc1ncc(CN2CCCCC2)s1 | 1.88% (inactive) |
| O=C(COc1cccc(F)c1)Oc1ccc(C(=O)c2ccccc2)cc1 | 10.4% (inactive) |
| O=C(CSc1ncnc2scc(-c3ccccc3)c12)NCc1ccc2c(c1)OCO2 | 27.4% (inactive) |
| C/C(CC1CC(C)(C)OC1=O)=N/Nc1nc(-c2ccccc2)cs1 (stereo not drawn) | -29.9% (inactive) |
| Cc1ccc(OCC(=O)Nc2ccccc2Sc2ccc(Cl)cc2)c([N+](=O)[O-])n1 | 13.7% (inactive) |
| NC(=O)c1ncn([C@@H]2O[C@H](CN=C3NS(=O)(=O)c4ccccc43)[C@@H](O)[C@H]2O)n1 | -2.64% (inactive) |
| CC(=O)N1c2ccc(S(=O)(=O)N3CCC(C(=O)N4CCN(c5ccccc5)CC4)CC3)cc2CC1C (stereo not drawn) | -8.65% (inactive) |
| COc1ccc(C2(C)NC(=O)N(CC(=O)c3ccc4c(c3)OCO4)C2=O)cc1 (stereo not drawn) | -0.46% (inactive) |
| O=C(O)c1ccc(/C=C2\SC(=S)N(NC(=O)c3ccc(Br)cc3)C2=O)cc1 | 2.06% (inactive) |
| CC(=O)c1ccc(N2CCN(C(=O)CCc3ccccc3)CC2)cc1 | -0.25% (inactive) |
| CC(=NC1CCN(Cc2ccccc2)CC1)c1c(O)[nH]c(=O)[nH]c1=O | 0.57% (inactive) |
| COC(=O)[C@]12CCCCC=C1N(Cc1ccccc1)C(=O)[C@H](CC(=O)NCc1ccc(C)o1)C2 | 9.51% (inactive) |

| SMILES | inhibition |
| --- | --- |
| CC(C)Cn1c(SCC(=O)Nc2ccc(Cl)cc2F)nc(O)cc1=O | 0.05% (inactive) |
| CCOc1ccc(N2C(=O)CSC2=NC#N)cc1 | 11.8% (inactive) |
| COc1ccc(-n2ncc3c(N4CCc5ccccc54)ncnc32)cc1 | -15.6% (inactive) |
| COC(=O)c1sc(NC(=O)c2ccc(OC)cc2OC)nc1C | 69% (active) |
| O=C(CC(O)(C(F)(F)F)C(F)(F)F)Nc1ccc(Cl)c(Cl)c1 | 56.3% (active) |
| CC(C)C(C(=O)NC1CCCCC1)N(CC1CCCO1)C(=O)CNS(=O)(=O)c1ccc(F)cc1 (stereo not drawn) | 8.87% (inactive) |
| O=C1CCCCN1CCCC(=O)N1CCCC(Nc2ccc(F)cc2)C1 (stereo not drawn) | 10.3% (inactive) |
| CC(=O)Nc1ccc(C(=O)CSc2nnc(Cc3ccccc3)o2)cc1 | -13.6% (inactive) |
| CCOC(=O)[C@]12CCCC=C1N(Cc1ccc3c(c1)OCO3)C(=O)[C@H](CC(=O)NCc1cccs1)C2 | 15.5% (inactive) |
| CCCNS(=O)(=O)c1ccc(CCC(=O)NCc2cccnc2)cc1 | 6.9% (inactive) |
| Cc1cccc(N2C(=O)c3ccc(C(=O)Nc4cccc(C(=O)O)c4)cc3C2=O)c1 | 8.83% (inactive) |
| C#CCN(N(C)c1ncc(C(F)(F)F)cc1Cl)S(=O)(=O)c1ccc2ccccc2c1 | 18% (inactive) |
| NS(=O)(=O)c1cccc(NC(=O)COC(=O)c2cc([N+](=O)[O-])ccc2N2CCCC2)c1 | -16.4% (inactive) |
| CC1(C(=O)NS(=O)(=O)c2cccs2)CCN1C(=O)Cc1ccc(-c2ccccc2)cc1 (stereo not drawn) | 6.14% (inactive) |
| CN(C)C(=O)c1cccc(-c2cnc3sc(NCc4ccc5c(c4)OCO5)nn23)c1 | 81.9% (active) |
| Cc1nc2cc(NC(=O)Nc3cccc(F)c3)ccc2n1C | 81.1% (active) |
| Cc1cc(C)cc(N(CCC#N)C(=O)CN2C(=O)NC3(CCCC3)C2=O)c1 | -2.17% (inactive) |
| CCn1c(N)c(Br)c(=O)[nH]c1=O | 9.55% (inactive) |
| Cc1ccc(C2Nc3ccccc3C(=O)N2CCN2CCNC2=O)cc1 (stereo not drawn) | -6.92% (inactive) |
| CCCCn1c(N)c(N(Cc2ccccc2OC)C(=O)COc2cc(C)ccc2Cl)c(=O)[nH]c1=O | -6.52% (inactive) |
| Cc1ccc(-c2nc3c(Cl)cc(C(F)(F)F)cn3c2Cc2cccc(Cl)c2)cc1 | 25.6% (inactive) |

Reference: PubChem BioAssay AID1159606 (Sanford-Burnham Center for Chemical Genomics, 2016)
